KB-3-1 tox – kills parental KB-3-1 adenocarcinoma cells. KB-3-1 viability, CellTiter-Glo ATP luminescence, 72 h. Potency, µM (highest dose often 46.1 µM), usual class: cytotoxic. 1.4% of 400,000 active. AID 1347075; also: potency is read from the fitted curve at half-maximal effect; % is scaled to controls: 0 for no effect and ±100 for the full control effect; nearly all actives have a fitted effect of over 60% in size
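72 h, 37 °C compound treatment of KB-3-1 parental cells; CellTiter-Glo added, 10 min, luminescence read. Data corrected against DMSO-only plates and normalized before curve fitting.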
KB-V1 cytotox – KB-V1 MDR subline cytotoxicity. KB-V1 MDR cells viability, CellTiter-Glo, 72 h. Potency, µM (series often up to 46.1 µM), actives largely listed as cytotoxic. 3.4% of 400,000 active; also: potency is read from the fitted curve at half-maximal effect; % is scaled to controls: 0 for no effect and ±100 for the full control effect; nearly all actives have a fitted effect of over 60% in size
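In this primary screen, KB-V1 cells overexpressing P-gp are incubated with library compounds (lowest to highest concentration) for 72 h at 37 degrees C before a luminescent ATP viability read.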
SW480 rereplic – inducers of DNA re-replication in SW480 colon cancer cells. SW480 DNA re-replication, Hoechst DNA content imaging, 48 h. Potency, µM (series often up to 46.1 µM), inactives show top-dose re-replication activation, most hits filed as activators. 1.8% of 340,000 active; also: potency is read from the fitted curve at half-maximal effect; % of control where 0% means no effect; nearly all actives have a fitted effect of over 55% in size
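Image-based DNA-content assay: after two days of treatment, nuclei were labelled with the DNA dye Hoechst and imaged, and hits were compounds raising the count of nuclei showing high fluorescence intensity.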
S-ASM inh – blocks human secretory acid sphingomyelinase; P17405; placental ASM, HMU-PC fluorogenic substrate, 60 min; Potency, µM (top dose mostly 57.5 µM), for the others: at the top dose activity change, negative = inhibition, most hits filed as inhibitors; 0.006% of 340,000 active; also: potency is read from the fitted curve at half-maximal effect
Target sequence (P17405 47-631 limits assumed): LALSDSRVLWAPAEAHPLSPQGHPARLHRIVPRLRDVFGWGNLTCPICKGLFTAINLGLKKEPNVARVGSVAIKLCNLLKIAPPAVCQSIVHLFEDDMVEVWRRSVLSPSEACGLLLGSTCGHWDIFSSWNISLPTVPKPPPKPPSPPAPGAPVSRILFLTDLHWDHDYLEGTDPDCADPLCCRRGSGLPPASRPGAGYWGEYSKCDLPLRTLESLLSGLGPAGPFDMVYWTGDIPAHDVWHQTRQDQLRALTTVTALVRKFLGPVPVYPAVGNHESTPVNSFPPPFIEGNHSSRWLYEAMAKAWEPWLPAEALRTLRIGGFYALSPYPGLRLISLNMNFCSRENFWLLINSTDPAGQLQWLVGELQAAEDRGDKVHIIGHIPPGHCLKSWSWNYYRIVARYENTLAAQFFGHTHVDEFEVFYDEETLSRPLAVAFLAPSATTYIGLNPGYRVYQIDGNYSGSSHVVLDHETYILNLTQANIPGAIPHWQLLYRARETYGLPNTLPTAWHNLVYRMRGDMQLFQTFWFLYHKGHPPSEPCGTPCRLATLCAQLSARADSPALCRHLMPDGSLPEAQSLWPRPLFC
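qHTS format. ASM enzyme prepared from human placenta hydrolyses the fluorogenic substrate HMU-PC0 (9 uM final) over 60 min at 37 °C after a 10 min compound preincubation.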
Giardia kill – Giardia lamblia killing; Giardia lamblia trophozoite viability; activity change, % at 7.66 µM, hits read low; 0.15% of 340,000 active; AID 540267; in the data active = activity change below about -80%; inconclusive = between about -30% and that limit;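 also: parasites exposed to compound for two days anaerobically before the ATP read; % is scaled to controls: 0 for no effect and ±100 for the full control effect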
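Luminescence from cellular ATP indicates surviving trophozoites (100 cells/well) following 48 hrs anaerobic compound treatment at 37 deg C; signal develops 15-30 min at room temperature.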
MCF10A rerep – inducers of DNA re-replication in MCF 10A breast cells; Potency, µM (doses to about 46.1 µM), inactives show at the top dose activity, positive = re-replication, actives largely listed as activators; 2.9% of 350,000 active; AID 624296; MCF 10A DNA re-replication, Hoechst nuclear intensity, 48 h; also: potency is read from the fitted curve at half-maximal effect; % of control where 0% means no effect; nearly all actives have a fitted effect of over 50% in size
* hit, by the source's call; i = inactive; ? = inconclusive; / = no result given; ! = not active in a repeat; [ ] = dose if it differs, or a comment. An excerpt weighted towards active compounds, which were near 6.9% of everything screened. Unless noted, calls follow the shape of the dose curve; as a rule, active = well fitted curve in the direction sought with a large enough effect; inconclusive = small, poorly fitted or top-dose-only effect, or another doubt; inactive = no such curve, though single readings can be large; an effect the other way counts as inactive or inconclusive.

SMILES	KB-3-1 tox	KB-V1 cytotox	SW480 rereplic	S-ASM inh	Giardia kill	MCF10A rerep
Cn1c(-c2ccccc2)n[nH]c1=S	i	i	-9.4%	6.2%	8.3	0.6%
CCOc1ccc(NC(=O)CN(C)CC(=O)Nc2ccccc2SC)cc1OCC	i	3.66µM*	2.8%	6.9%	-4.6	0.5%
COC(=O)c1ccc(N2CCOCC2)c(NC(=O)c2cc3ccccc3o2)c1	i	i	2.3%	-0.1%	13.5	-12.0%
O=[N+]([O-])/C=C\c1ccc(N2CCCC2)c(F)c1	?	?	18.4µM*	-3.8%	-29.8	18.4µM*
Cc1ccc(NC(=O)c2ccc(NC(=O)c3ccccc3)cc2)cc1C	23.1µM*	18.4µM*	?	-3.2%	-13.6	24.1%
CC(C)(C)NCc1cccn1-c1sc2c(c1C#N)CCCC2	i	16.4µM*	-3.2%	1.9%	-12.2	12.1%
COc1ccc(S(=O)(=O)N2CCOCC2)cc1NC(=O)CN1CCC(Cc2ccccc2)CC1	i	11.6µM*	?	-2.8%	0.2	?
Cc1ccc(-n2ncc(C(=O)NCCN3CCc4ccccc4C3)c2C2CCN(C(=O)OC(C)(C)C)CC2)cc1	?	i	/	/	/	/
Cc1nc2c(c(C)c1CCC(=O)NCc1ccc(F)cc1)c(=O)n(C)c(=O)n2C	i	?	/	/	/	/
Cc1ccc(Oc2cc(C)nc(-c3ccccc3O)n2)cc1	i	i	3.5%	-9.6%	-14.6	?
COc1ccc(-n2nnnc2-c2ccccc2)cc1	6.51µM*	9.2µM*	-5.0%	-0.7%	-3.6	2.1%
CCCCn1c(NCc2ccccc2NS(=O)(=O)c2ccc(C)cc2)nc2ccccc21	i	?	5.6%	-0.7%	1.3	20.3%
N/C(=N\S(=O)(=O)c1cc(C(F)(F)F)cc(C(F)(F)F)c1)c1ccc(Cl)cc1	i	?	10.3µM*	-1.9%	26.1	13µM*
COc1cc(C(=O)NCC(c2cccs2)N2CCc3ccccc32)cc(OC)c1OC (configuration not stated)	i	i	-558.2%	-2.0%	-3.8	4.6%
COc1cc(-c2nc(-c3ccccc3)c(-c3cccs3)[nH]2)cc(OC)c1O	?	20.6µM*	-4.1%	-12.7%	-14.6	?
Cc1ccnc2cc(Cl)c(Cl)cc12	i	?	/	/	/	/
CCc1ccc(C2CC(=O)N3CN(c4ccccc4)CSC3=C2C#N)cc1 (configuration not stated)	i	i	1.2%	-9.0%	-15.9	-0.1%
CCc1nc(N)nc(N)c1-c1ccc(Cl)c(N=[N+]=[N-])c1	11.6µM*!	16.4µM*	13.6%	5.6%	-5.7	?
O=C(NCc1ccccn1)c1cc(-c2ccccc2Cl)nc2ccccc12	i	18.4µM*	-33.0%	-1.0%	-4.2	1.0%
CCOC(=O)c1[nH]c2c(c1Cc1ccccc1)C(=O)CC(c1ccc(OC)cc1)C2 (configuration not stated)	i	i	/	/	/	/
Cc1ccc(NC(=O)CO/N=C(\N)c2ccccc2)cc1C	i	i	-29.3%	-0.1%	-13.5	-30.4%
COC(=O)c1c(NC(=O)c2ccc(N(C)S(=O)(=O)c3ccc(C)cc3)cc2)sc2c1CCCC2	i	i	?	395.9%	-4.4	5.8µM*
CCc1cccc(C)c1NC(=O)CCCn1c(C)c2cnn(-c3ccccc3)c(=O)c2c1C	i	i	/	/	/	/
CCOC(=O)c1cnc(-n2nc(C)cc2C)nc1N(CC)CC	i	1.64µM*	?	-1.8%	2.3	-1.1%
O=C1NC(=Nc2ccccc2)SC1(CO)CO	i	i	-12.5%	15.3%	13.4	-1.4%
SMILES	KB-3-1 tox	KB-V1 cytotox	SW480 rereplic	S-ASM inh	Giardia kill	MCF10A rerep
CCCc1cc(C(=O)NNC(=S)Nc2cccc(C)c2)cs1	i	14.6µM*	-8.7%	-0.4%	-1.1	20.2%
CCOC(=O)n1c(=O)n(C)c2ccc(Cl)cc21	?	8.2µM*	-1.3%	-4.0%	1.2	-9.6%
O=C(/C=C/c1ccc(Br)o1)NC(c1ccccc1)c1ccccc1	i	23.1µM*	13.9%	2.7%	7.7	1.3%
O=[N+]([O-])c1ccc(O)c(/C=N/Nc2ccc(Cl)nn2)c1	?	i	?	-1.3%	16.2	0.731µM*
COc1ccccc1C(=O)NCC(c1cccs1)N1CCc2ccccc21 (configuration not stated)	?	?	13.6%	-11.4%	-12.5	18.4µM*
CCOc1cc(CNCc2ccccc2)ccc1OCC(=O)NC1CCCCC1	/	/	?	1.1%	13.9	26.2%
N=C(N)SCc1cn(-c2ccccc2)nc1-c1ccc(Br)cc1	?	18.4µM*	17.8%	-26.0%	6.8	?
COc1ccc(C(=O)c2ccc(C)cc2)c(OC)c1OC	?	?	?	0.2%	19.2	16.4µM*
CCCN(CC(=O)Nc1ccc(Cl)cc1Cl)C(=O)/C=C/c1cc(OC)ccc1OC	i	?	/	i	4.5	11.2%
Cc1cccc(C2=NN(c3ccccc3)[C@H](CO)[C@H]2c2ccc(F)cc2)c1	i	i	5.17µM*	i	-2.1	?
N#Cc1nc(N(c2ccccc2)c2ccccc2)nc(-n2cccc2)n1	i	i	/	/	-21.1	/
CCC(C(=O)Nc1ccc(C(=O)N2CCCC2)cc1)c1ccccc1 (configuration not stated)	i	?	1.8%	0.7%	-11.3	20.8%
CNc1c(Br)cc(/C=C2\C=Cc3ccccc32)cc1Br	i	i	/	/	/	/
CCOC(=O)c1cc(-c2ccc(N3CCOCC3)cc2)nn1-c1ccc(F)cc1F	?	i	2.2%	28.2µM*	-11.5	?
Cc1ccc(Cl)c(NC(=O)COC(=O)c2ccccc2C(=O)c2ccc(Cl)c([N+](=O)[O-])c2)c1Cl	?	i	3.66µM*	1.9%	-1.5	2.59µM*
CCOC(=O)CSc1nc2c([nH]c3ccccc32)c(=O)n1-c1ccc(OC)cc1	i	i	/	/	/	/

Compound activity from PubChem BioAssay.
